{
  "source": "PubChem BioAssay AID588856",
  "about": "(National Center for Advancing Translational Sciences (NCATS), 2011)",
  "note": "“And” between values parts separate entries of the source, which are not always exact repeats. Equal entries are not always repeated. About 3,100 (0.76%) of roughly 410,000 compounds were called active. Calls come from the whole dose curve; as a rule, active = well fitted cell-killing curve with a large enough effect; inactive = no such curve, though single readings can be large or run the other way. What follows is part of a selection rich in actives, with near analogues and random picks from the rest. Entries that show only a call come without a potency. Where a structure was tested more than once in an assay, its records may differ in their call. Potency is the fitted concentration of half-maximal effect.",
  "data": [
    {"assay": "qHTS for Inhibitors of TGF-b: Cytotox Counterscreen", "conditions": "HepG2 CAGA-GFP viability, ATP luminescence, 18 h; series mostly up to 46.1 µM", "text": "TGF-b is a main component in the TGF-b signaling pathway which plays diverse roles in cellular and development pathways. TGF-b is mediated by transcription factors called \"Smads\". Although the Smad-dependent pathway is the primary canonical TGF-b signaling mode, TGF-b1 can also activate alternative signaling pathways, including those involving MAPK (ERK, JNK and p38). This interaction may mediate or enhance Smad-dependent responses, or can exert Smad-independent effects. The complexity of this signaling cascade allows the TGF-b superfamily to perform unique, overlapping or redundant functions. We believe that targeting the TGF-beta pathway at the Smad-transcription factor level may eliminate the consequences of disrupting the entire pathway and offer specificity without affecting other signaling pathways. Smad3 is the primary transducer of TGF-b's signals and Smad3 regulates many functions attributed to TGF-b signaling. We hypothesize that Smad3 inhibitors will selectively eliminate Smad3-specific TGF-beta signals without undesired off-target effects. We aim to identify Smad3-small molecule antagonists using a quantitative high throughput screening (qHTS) approach.\nA high-throughput assay was developed to screen the NIH Molecular Libraries Small Molecule Repository (MLSMR). This is a cell based assay, where TGF-b is tagged with GFP. This is a counterscreen that evaluates the cytotoxicity of the compounds that were screened in the primary cell-based screen (AID 588855).\nMH087449NIH Chemical Genomics Center [NCGC]\nNIH Molecular Libraries Probe Centers Network [MLPCN]\nAssay Submitter (PI): Sushil Rane, National Institute of […]\nSuspensions of trypsinized HEPG2 CAGA-GFP cells were dispensed into white, tissue culture-treated, solid 1536-well plates at 5uL/well (1000 cells/well final concentration) in DMEM medium supplemented with 1% FBS. Plates were incubated at 37 degrees C for 2 hours, after which 23 nL of compounds or DMSO were delivered to each well using a pin tool. One uL of recombinant TGF-beta in DMEM (1% FBS) was then dispensed (500 pg/mL final concentration), and plates were incubated at 37 degrees C for 18 hours. Two uL of CellTiter Glo (Promega), a luminescence-based viability reagent, was dispensed, followed by a 10 minute room temperature incubation. The plates were then measured on a PerkinElmer ViewLux plate reader for luminescence (clear filter) using a 5 second exposure. The %Activity was determined from the corrected luminescence values. Wells containing media only (no cells) were used to normalize %Activity of identified toxic compounds; media-only wells corresponded to 100%Activity (complete cell-killing), while DMSO-dosed cell controls were used to normalize 0%Activity (no toxicity).\nConcentration-response curves were fitted to the signals arising from the resulting luminescence. The concentration-effect curves were then classified based on curve quality (r2), response magnitude and degree of measured activity, and compounds were subsequently categorized based on their curve class.", "values": [
      {"smiles": "Cc1ccc2ccc3c(c2n1)NS(=O)(=O)c1ccccc1-3", "Potency": "inactive"},
      {"smiles": "O=C(CC(NCc1cccnc1)C(=O)O)Nc1ccc(O)cc1", "note": "(stereo unspecified)", "Potency": "inactive"},
      {"smiles": "CCOC(=O)C1CCC(CN(Cc2ccc(OC)cc2)S(=O)(=O)c2ccc(F)c(C(=O)Nc3cc(C)ccc3C)c2)CC1", "note": "(stereo unspecified)", "Potency": "inactive"},
      {"smiles": "Cc1cccc(Cn2c(SCc3ccc(C(=O)N4CCC(C)CC4)cc3)nc3ccncc32)c1", "Potency": "12.6 µM (active)"},
      {"smiles": "COc1cc(OC)cc(C(=O)Nc2ccc3nc(Nc4cccc(C(F)(F)F)c4)cc(C)c3c2)c1", "Potency": "inactive"},
      {"smiles": "O=c1cc(-c2ccccc2)n2c(SCc3ccccc3)nnc2[nH]1", "Potency": "inactive"},
      {"smiles": "C=C1CCN(Cc2ccc(OC)cc2)S(=O)(=O)c2ccccc21", "Potency": "inactive"},
      {"smiles": "CCc1ccc(OCC(O)CN2CCN(CCO)CC2)cc1", "note": "(stereo unspecified)", "Potency": "inactive"},
      {"smiles": "O=C(/C=C/c1ccccc1)Nc1cc(-c2nc3cc(Cl)ccc3o2)ccc1Cl", "Potency": "inactive"},
      {"smiles": "O=C1NC(Nc2nc3ccccc3s2)(C(F)(F)F)C(=O)N1C1CCCCC1", "note": "(stereo unspecified)", "Potency": "11.2 µM (active)"},
      {"smiles": "Cc1ccc(SCC(CC(C)C)N2CCN(CCc3ccccc3)CCC2=O)cc1", "note": "(stereo unspecified)", "Potency": "inactive"},
      {"smiles": "O=C(Nc1ccccc1Cl)/C(Cl)=C(\\Cl)S(=O)c1ccccc1", "note": "(stereo unspecified)", "Potency": "3.55 µM (active)"},
      {"smiles": "CCC(=O)c1ccc(N2CCN(C(=O)c3cc([N+](=O)[O-])ccc3F)CC2)c(F)c1", "Potency": "inactive"},
      {"smiles": "Cc1ccc(-c2cn3c(n2)sc2cc(C(=O)NCc4cccs4)ccc23)c(C)c1", "Potency": "inactive"},
      {"smiles": "O=C(NCCCN1CCN(c2ccc(F)cc2)CC1)Nc1ccc([N+](=O)[O-])cc1", "Potency": "inactive"},
      {"smiles": "Cc1ccc(S(=O)(=O)Oc2ccc(/C=N/NC(=O)c3c(Cl)cnn3C)cc2)cc1", "Potency": "inactive"},
      {"smiles": "Cc1ccc(-c2cnc(C3CC3)o2)cc1S(=O)(=O)Nc1cccc(C)c1C", "Potency": "inactive"},
      {"smiles": "NNC(=O)c1cnn(-c2ccccc2)c1C(F)(F)F", "Potency": "inactive"},
      {"smiles": "O=C(CSc1cccc2cccnc12)N/N=C/c1cccnc1", "Potency": "7.08 µM (active)"},
      {"smiles": "COc1cc(/C=N/O)cc(Br)c1OS(=O)(=O)c1ccc(C)cc1", "Potency": "12.6 µM (active)"},
      {"smiles": "NCCCNC(=S)NCCCN(Cc1ccc(Cl)cc1)c1ccc(Br)cn1", "Potency": "inactive and 17.8 µM (active)"},
      {"smiles": "CCn1c(=O)c(=O)[nH]c2c(=O)oc3ccc(S(=O)(=O)Nc4ccc(OC)cc4)cc3c21", "Potency": "inactive"},
      {"smiles": "O=C(O)C1CC=CC2CCN(C3CCCCC3)C(=O)C21", "note": "(stereo unspecified)", "Potency": "inactive"},
      {"smiles": "Oc1c(C(c2ccc(F)cc2)N2CCN(Cc3ccccc3)CC2)sc2nc(-c3ccco3)nn12", "note": "(stereo unspecified)", "Potency": "inactive"},
      {"smiles": "c1ccc2[nH]c(-c3nc4ccccc4[nH]3)nc2c1", "Potency": "10 µM (active)"},
      {"smiles": "O=C(O)CCS(=O)(=O)c1ccc(-c2ccccc2)cc1", "Potency": "inactive"},
      {"smiles": "Cc1c(Cl)cccc1NC(=O)CSc1ccc(-c2cccnc2)nn1", "Potency": "inactive"},
      {"smiles": "O=C(c1ccco1)n1nc(-c2ccc(Cl)cc2)nc1NCc1ccccc1", "Potency": "inactive"},
      {"smiles": "CCN(CC)S(=O)(=O)c1ccc(NC(=O)c2cccnc2Cl)c(NC(=O)c2cccnc2Cl)c1", "Potency": "12.6 µM (active)"},
      {"smiles": "CCc1nc2ccc(C(=O)Nc3ccc(OC)c(OC)c3)cn2c1N(C)C(=O)c1cccc(OC)c1", "Potency": "inactive"},
      {"smiles": "CCC1CCCCN1Cc1c(O)ccc2c(=O)c(Oc3ccccc3Cl)c(C(F)(F)F)oc12", "note": "(stereo unspecified)", "Potency": "inactive"},
      {"smiles": "O=C1/C(=C\\c2ccc([N+](=O)[O-])cc2)CS(=O)(=O)C/C1=C/c1ccc([N+](=O)[O-])cc1", "Potency": "14.1 µM (active)"},
      {"smiles": "COCCCNC(=O)c1c(NC(=O)c2cc(=O)c3cc(C)c(C)cc3o2)sc2c1CCCC2", "Potency": "inactive"},
      {"smiles": "O=C(NCCc1ccccc1)c1cnc2sc(N3CCCC3)nn2c1=O", "Potency": "inactive"},
      {"smiles": "CCOc1ccccc1C(=O)NC1(C(F)(F)F)NC(=O)N(CCc2ccc(OC)c(OC)c2)C1=O", "note": "(stereo unspecified)", "Potency": "inactive"},
      {"smiles": "Cc1cccc(CC(=O)N2CC(=O)Nc3ccc(F)cc3C2c2ccccc2)c1", "note": "(stereo unspecified)", "Potency": "inactive"},
      {"smiles": "COc1cccc(CNn2cn[nH]c2=S)c1OCc1ccccc1", "Potency": "inactive"},
      {"smiles": "O=C1C2C(c3ccccc3)CC=CC2C(c2ccoc2)N1Cc1ccccc1", "note": "(stereo unspecified)", "Potency": "inactive"},
      {"smiles": "CC(=O)/C(=N\\Nc1ccc(Cl)cc1Cl)Sc1cccc2cccnc12", "Potency": "3.98 µM (active)"},
      {"smiles": "CCOc1ccc(-c2nonc2NC(=O)c2oc3ccc(C)cc3c2C)cc1OCC", "Potency": "inactive"},
      {"smiles": "COc1ccc(Cn2c(=O)sc3ccccc32)cc1OC", "Potency": "inactive"},
      {"smiles": "Oc1ccc(Cl)cc1C1C=C(c2ccc3c(c2)OCO3)NC(c2ccc(F)c(Br)c2)N1", "note": "(stereo unspecified)", "Potency": "inactive"},
      {"smiles": "CC(C)Nc1nc(NCCOc2ccccc2Cl)c2sccc2n1", "Potency": "inactive"},
      {"smiles": "CCOc1cccc2cc(-c3cn4c(n3)sc3cc(C)ccc34)c(=O)oc12", "Potency": "inactive"},
      {"smiles": "COc1ccccc1-c1nnc(SCC(N)=O)o1", "Potency": "inactive"},
      {"smiles": "CCn1c(C)c(C)c2cc(C(=O)N3CCN(c4cccc(C)c4C)CC3)ccc21", "Potency": "inactive and 17.8 µM (active)"},
      {"smiles": "Cc1ccc(C)c(CNC(=O)c2cc3ccccn3n2)c1", "Potency": "inactive"},
      {"smiles": "COC(=O)c1ccc(NC(=O)c2cc(S(=O)(=O)N3CCC(C)CC3)cn2C)cc1", "Potency": "inactive"},
      {"smiles": "O=C(Nc1nc2ccc(F)cc2s1)c1nc(SCc2ccccc2F)ncc1Cl", "Potency": "inactive"},
      {"smiles": "Cc1oc2ncn(CC(C)C)c(=O)c2c1C(=O)N1CCN(c2ccccc2F)CC1", "Potency": "inactive"},
      {"smiles": "Cc1ccsc1/C=N/NC(=O)Cc1cc(=O)[nH][nH]1", "Potency": "inactive"},
      {"smiles": "COc1ccc(Nc2ncc(C(=O)Nc3cc(C)ccc3OC)c3ccccc23)cc1", "Potency": "inactive"},
      {"smiles": "CCS(=O)(=O)c1ncc(N(Cc2ccc(F)cc2)Cc2ccco2)c(C(=O)Nc2cc(C)ccc2C)n1", "Potency": "inactive"},
      {"smiles": "CCc1ccc2nc(N(CCCN(C)C)C(=O)c3ccc4c(c3)OCCO4)sc2c1", "Potency": "11.2 µM (active)"},
      {"smiles": "CC(C)Cn1c(=O)c2ccccc2n2c(-c3cccc(Cl)c3)nnc12", "Potency": "inactive"},
      {"smiles": "COCCn1c(SCC(=O)Nc2nc(C)cs2)nnc1C(C)C", "Potency": "11.2 µM (active)"},
      {"smiles": "CCCCCCn1nnc2sc(-c3ccccc3)cc2c1=O", "Potency": "inactive"},
      {"smiles": "CCCN(C(=O)Cn1ncc2c([nH]c3ccc(C)cc32)c1=O)c1ccccc1C", "Potency": "inactive"},
      {"smiles": "COc1ccc(CCNCc2c(-c3ccccc3)n(C)c3ccccc23)cc1", "Potency": "12.6 µM (active)"},
      {"smiles": "CC(C)(CNC(=O)Cc1ccc(Cl)cc1Cl)N1CCOCC1", "Potency": "inactive"},
      {"smiles": "O=C(Nc1ccccc1Cl)N1CCC(CN2CCCC2)CC1", "Potency": "inactive"}
    ]}
  ]
}
